Several values for one entry are separate records, joined by “and”; a condition that tells them apart may be missing. Equal entries are not always repeated. About 83,000 compounds went through this panel and 20% of them were active in at least one assay; those are over-represented in the sample as a whole.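 Assay: single dose, 48 h. Readout: percent growth (0 = no net growth; negative = cell death). Active: <10.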 Activity calls are given as the source filed them.
How the values were obtained:
Test in all cases: NCI-60 one-dose screen, 48 h (100 = growth as untreated, 0 = no growth, -100 = all killed)
Settings in all cases: 10 µM unless noted
T-47D breast = system: T-47D breast
BT-549 breast = system: BT-549 breast
MDA-MB-435 melanoma = system: MDA-MB-435 melanoma
SW-620 colon = system: SW-620 colon
MCF7 breast = system: MCF7 breast
HCT-116 colon = system: HCT-116 colon
HCC-2998 colon = system: HCC-2998 colon
KM12 colon = system: KM12 colon

Compound | growth (T-47D breast) | growth (BT-549 breast) | growth (MDA-MB-435 melanoma) | growth (SW-620 colon) | growth (MCF7 breast) | growth (HCT-116 colon) | growth (HCC-2998 colon) | growth (KM12 colon)
C=C(CN1CC=CCC1)[C@@H]1CC[C@]2(COC(C)=O)CC[C@]3(C)[C@H](CC[C@@H]4[C@@]5(C)CC[C@H](O)C(C)(C)[C@@H]5CC[C@]43C)[C@@H]12 | 78.7% (inactive) | 106% (inactive) | 99.2% (inactive) | 97.4% (inactive) | 90.4% (inactive) | 93.6% (inactive) | 112% (inactive) | 106% (inactive)
CCOC(=O)c1nnn(Cc2cc(=O)oc3c2ccc2ccccc23)c1C | 93.9% (inactive) | 108% (inactive) | 105% (inactive) | 107% (inactive) | 92% (inactive) | 89.3% (inactive) | 106% (inactive) | 104% (inactive)
O=C1OCC2=C1C(c1cccc([N+](=O)[O-])c1)c1cc3c(cc1N2CCO)CCC3 (centres undefined) | 65.9% (inactive) | 31.5% (inactive) | -34.9% (active) | 22.2% (inactive) | 20% (inactive) | 7.18% (active) | 6.84% (active) | 15.7% (inactive)
O=C1C(N2CCOCC2)=C(I)C(=O)c2ncccc21 | 53.7% (inactive) | 87.1% (inactive) | -69.4% (active) | 69.2% (inactive) | 41.3% (inactive) | 49.4% (inactive) | 86.8% (inactive) | 91.8% (inactive)
COc1ccc(-c2cc(-c3cccnc3)nc3sc4c(Cl)nnnc4c23)cc1OC | 63.6% (inactive) | 99.9% (inactive) | 104% (inactive) | 50.2% (inactive) | 43.8% (inactive) | 94.8% (inactive) | 115% (inactive) | 95.1% (inactive)
COC(=O)c1nc(-c2ccc(C)cc2)oc1Sc1ccc(C)cc1 | 72.9% (inactive) | 101% (inactive) | 103% (inactive) | 103% (inactive) | 93.7% (inactive) | 99.4% (inactive) | 110% (inactive) | 98.6% (inactive)
O=C1C=CC(=O)N1c1ccc2ccccc2c1 | 88.7% (inactive) and 88.6% (inactive) | 114% (inactive) and 103% (inactive) | 120% (inactive) and 95.4% (inactive) | 19.4% (inactive) and -15.2% (active) | 95.4% (inactive) and 106% (inactive) | 44.9% (inactive) and 54.9% (inactive) | 100% (inactive) and 106% (inactive) | 103% (inactive) and 104% (inactive)
COc1ccc(C2=C(CN)C(O)NC(=NCC(=O)c3ccc4ccccc4c3)N2)cc1 (centres undefined) | 101% (inactive) | 99% (inactive) | 103% (inactive) | 112% (inactive) | 96.2% (inactive) | 92.7% (inactive) | 107% (inactive) | 97.2% (inactive)
COc1ccc(N2CCN(S(=O)(=O)c3oc(-c4ccccc4)nc3C#N)CC2)cc1 | 73.1% (inactive) | 77.5% (inactive) | 65.2% (inactive) | 7.02% (active) | 31.2% (inactive) | 15.4% (inactive) | 100% (inactive) | 104% (inactive)
CCOc1ccc(N2C(N)=NC(N)=NC2(C)C)cc1 | 38% (inactive) and 86% (inactive) | 59.6% (inactive) and 83.4% (inactive) | -42.8% (active) and 82.7% (inactive) | 16.2% (inactive) and 75.8% (inactive) | 6.3% (active) and 88.3% (inactive) | 21.4% (inactive) and 63.1% (inactive) | 40.2% (inactive) and 112% (inactive) | 25.1% (inactive) and 95.6% (inactive)
COc1ccccc1/C=C1\COc2ccc(O)c(O)c2C1=O | 11.6% (inactive) | 24.2% (inactive) | 8.84% (active) | 3.71% (active) | 14.8% (inactive) | 8.37% (active) | 69.7% (inactive) | 20.8% (inactive)
COC(=O)/C=C1/SC(=Nc2ccc([N+](=O)[O-])cc2)N(CCc2c[nH]c3ccccc23)C1=O | 46.5% (inactive) | 60.8% (inactive) | 55.5% (inactive) | 47.3% (inactive) | 20.1% (inactive) | 21.8% (inactive) | 78.3% (inactive) | 66.4% (inactive)
COc1cccc(NC(=O)c2sc3nc(C)c(C(O)c4ccccc4)cc3c2N)c1 (centres undefined) | 35.3% (inactive) | 55.6% (inactive) | 5.31% (active) | 26.5% (inactive) | 17.9% (inactive) | 8.89% (active) | 9.98% (active) | 18% (inactive)
CN1CCN(Cc2ccc(NC(=O)c3cccc(C#Cc4c(N)ncc5ccc(F)cc45)c3)cc2C(F)(F)F)CC1 | 14.8% (inactive) | 28.5% (inactive) | -95.9% (active) | -91.6% (active) | -80.9% (active) | -93.1% (active) | -86.8% (active) | -82.1% (active)
N#Cc1c(-c2cccc(F)c2)cc(-c2cccnc2)[nH]c1=O | 93.4% (inactive) | 98.3% (inactive) | 100% (inactive) | 110% (inactive) | 92.4% (inactive) | 103% (inactive) | 112% (inactive) | 103% (inactive)
Cn1cc(-c2nc3c(F)cc4[nH]ncc4c3c3c2CCCC3)c(C(F)F)n1 | 50.8% (inactive) | 31.1% (inactive) | 27.1% (inactive) | 56.3% (inactive) | 46.5% (inactive) | 39.7% (inactive) | 90.6% (inactive) | 23.2% (inactive)
Cn1ccnc1CN1CCSC(C(=O)Nc2ccccc2)C1 (centres undefined) | 90.7% (inactive) | 93.3% (inactive) | 92.2% (inactive) | 96.9% (inactive) | 91.6% (inactive) | 96.2% (inactive) | 98.6% (inactive) | 97.7% (inactive)
COc1cc(CNC(=O)CCCC/C=C/C(C)C)ccc1O | 97.4% (inactive) and 96.2% (inactive) | 125% (inactive) and 83.4% (inactive) | 99% (inactive) and 106% (inactive) | 113% (inactive) | 103% (inactive) and 96.7% (inactive) | 96.4% (inactive) and 100% (inactive) | 143% (inactive) and 109% (inactive) | 106% (inactive) and 108% (inactive)
Cc1ccc(Nc2nc(-c3cc(O)c(C)c(C)c3O)cs2)cc1 | 35.5% (inactive) | 98.1% (inactive) | 66.4% (inactive) | 111% (inactive) | 71.9% (inactive) | 105% (inactive) | 112% (inactive) | 60.9% (inactive)
O=C1/C(=C/c2cn(-c3ccccc3)nc2-c2ccccc2)SC(=S)N1c1ccccc1 | 99.1% (inactive) | 98% (inactive) | 98.3% (inactive) | 99.8% (inactive) | 93.8% (inactive) | 102% (inactive) | 96.6% (inactive) | 101% (inactive)
COc1cc(/C=C2\C(=O)N(CCCCn3c4ccccc4c(=O)c4ccccc43)c3ccccc32)cc(OC)c1O | 66.1% (inactive) | 51.1% (inactive) | 6.24% (active) | 47.4% (inactive) | 22.8% (inactive) | 57.6% (inactive) | 92.4% (inactive) | 58.4% (inactive)
COc1cc(-c2nn(-c3cccc(NC(=O)CCN4CCN(C)CC4)c3)cc2-c2ccncc2)ccc1Cl | 35.3% (inactive) | 22.4% (inactive) | -46.3% (active) | 26.8% (inactive) | 13.8% (inactive) | 17% (inactive) | 54.7% (inactive) | 22.2% (inactive)
CCCCCCCCn1ccc2cc(NC(=O)CN3CCN(c4nc(C)cc(N5CCCCC5)n4)CC3)ccc21 | 79.6% (inactive) | 83.4% (inactive) | 92.4% (inactive) | 87.6% (inactive) | 70.8% (inactive) | 76% (inactive) | 117% (inactive) | 86.4% (inactive)
COC(=O)[C@H]1Cc2c([nH]c3ccccc23)[C@@H](c2cccs2)N1 | 92.9% (inactive) | 102% (inactive) | 100% (inactive) | 100% (inactive) | 103% (inactive) | 104% (inactive) | 102% (inactive) | 100% (inactive)
ON=C1CCCCCCCC1 | 97.7% (inactive) and 99.2% (inactive) | 110% (inactive) and 101% (inactive) | 103% (inactive) and 113% (inactive) | 108% (inactive) and 105% (inactive) | 98.9% (inactive) and 91.3% (inactive) | 105% (inactive) and 104% (inactive) | 100% (inactive) and 103% (inactive) | 97% (inactive) and 97.8% (inactive)
CC1(C)C(N)=Nc2cc(OCCCCN3Cc4ccccc4C3)c(OCC3CC3)cc21 | 37.7% (inactive) | 83.7% (inactive) | 71.9% (inactive) | 92.8% (inactive) | 48.5% (inactive) | 47% (inactive) | -0.545% (active) | 96% (inactive)
CCN1CCN(CC(=O)Nc2nc3ccc(NCc4ccc(C)cc4)cc3s2)CC1 | 50.7% (inactive) | 88% (inactive) | -41.8% (active) | 44.2% (inactive) | 35.6% (inactive) | 13% (inactive) | 80.9% (inactive) | 73% (inactive)
O=C(NNC(=S)Nc1ccccc1)c1ccncc1 | 109% (inactive) | 88.1% (inactive) | 112% (inactive) | 113% (inactive) | 94.2% (inactive) | 104% (inactive) | 109% (inactive) | 107% (inactive)

— PubChem BioAssay (NCI)
